19 compounds from PubChem BioAssay (NCATS) can be followed below.

One assay relates to CAOV3. Nature of the assay: Primary qHTS to identify gynecologic anti-cancer compounds using libraries of approved drugs and bioactive compounds (AID 1345084). Note: nearly all actives have a fitted effect of over 55% in size. As to conditions: Gynecologic cancer cell panel viability, ATPlite luminescence, 48 h; series mostly up to 57.5 µM. Summed up: (§1)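 ATP-based viability (ATPlite), 1,000 cells/well, 16 h pre-incubation, 48 h compound at 37 C, 5% CO2, 15 min RT before read.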
(In qHTS, concentration-response curves come from the screen itself.)

For another assay, the system named is CASKI. The description is as above. Particulars: Gynecologic cancer cell panel viability, ATPlite luminescence, 48 h; series mostly up to 57.5 µM. Put shortly: as §1
(ATP-based viability assays read luminescence as a measure of living cells.)

Another assay deals with Es-2. Described as above. Particulars: Gynecologic cancer cell panel viability, ATPlite luminescence, 48 h; series mostly up to 57.5 µM. Put shortly: as §1
For the next assay, the system named is HeLa. Described as above. As to conditions: Gynecologic cancer cell panel viability, ATPlite luminescence, 48 h; series mostly up to 57.5 µM. Summed up: as §1
For a further assay, the system named is JEG-3. Described as above. Particulars: Gynecologic cancer cell panel viability, ATPlite luminescence, 48 h; series mostly up to 57.5 µM. Put shortly:
as §1

The subject of another assay is PA-1. The assay is described as above. As to conditions: Gynecologic cancer cell panel viability, ATPlite luminescence, 48 h; series mostly up to 57.5 µM. Put shortly: as §1
A further assay deals with Tov-21-G. The description is as above. Particulars: Gynecologic cancer cell panel viability, ATPlite luminescence, 48 h; series mostly up to 57.5 µM. Put shortly: as §1
For the next assay, the system named is Tov112D. Described as above. As to conditions: Gynecologic cancer cell panel viability, ATPlite luminescence, 48 h; series mostly up to 57.5 µM. Put shortly:
as §1

The next assay has as its system C33A. The assay is described as above. Particulars: Gynecologic cancer cell panel viability, ATPlite luminescence, 48 h; series mostly up to 57.5 µM. Put shortly: as §1
Another assay deals with SKOV3. The description is as above. As to conditions: Gynecologic cancer cell panel viability, ATPlite luminescence, 48 h; series mostly up to 57.5 µM. Put shortly: as §1
The test system of a further assay is Hek293T. Described as above. As to conditions: Gynecologic cancer cell panel viability, ATPlite luminescence, 48 h, control line for the selectivity index; series mostly up to 57.5 µM. Summed up: as §1
The next assay has as its system OV90. The description is as above. Particulars: Gynecologic cancer cell panel viability, ATPlite luminescence, 48 h; series mostly up to 57.5 µM. Summed up: as §1
A short description of assay [1]: qHTS assay to identify inhibitors of the type 1 interferon - major histocompatibility complex class I in skeletal muscle: Counter screen cell viability and HiBit confirmation (AID 1347412). For all read-outs here: nearly all actives have a fitted effect of over 60% in size. As to conditions: iHSKM muscle cells + IFN-b, HiBiT or CellTiter-Glo, 24 h; for activity change, negative = inhibition: Viability, at 45.9 µM (top of the series). Put shortly:
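Luminescence read-out: Nano-Glo HiBiT lytic signal from C-terminally HiBiT-tagged HLA-B in CRISPR-edited human myoblasts, plus CellTiter Glo ATP as viability counter screen. IFN-beta 4.0 ng/ml; 24 hrs treatment at 37 C, 5% CO2.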

Records with an inconclusive call do not appear. Unmarked numbers belong to inactive results. Activity calls are given as the source filed them. Calls come from the whole dose curve; as a rule, active = well fitted curve in the direction sought with a large enough effect; inconclusive = small, poorly fitted or top-dose-only effect, or another doubt; inactive = no such curve, though single readings can be large; an effect the other way counts as inactive or inconclusive.
% is set by controls: 0 for no effect and ±100 for the full control effect; potency is the fitted concentration of half-maximal effect.

For `CC(=O)c1cc(C(=O)N[C@@H](C)Cn2ccc(-c3ccc(C#N)c(Cl)c3)n2)[nH]n1`, the Potency entry in the assay on CAOV3, in the assay on CASKI, in the assay on Es-2, in the assay with HeLa, with JEG-3 and in the assay on PA-1 was “inactive” throughout. The Potency result in the assay with Tov-21-G and in the assay with Tov112D was “inactive” in each case.
For `Cc1ccccc1C#Cc1ccc(CCC(=O)O)cc1`, the Potency entry in the assay with C33A is “inactive”. In addition, the Potency in the assay on Tov-21-G was 17.8 µM (active).
Regarding `CCOc1cc(N2CCC(O)CC2)ccc1Nc1ncc2c(n1)N(C1CCCC1)CCC(=O)N2C`, the Potency entry in the assay with C33A, with JEG-3 and in the assay with Tov112D was “inactive” throughout. Besides, the Potency in the assay with SKOV3 was 8.91 µM (active).
For the compound `O=C(O)c1cc2cccc([N+](=O)[O-])c2[nH]1`, the Potency result with CAOV3, in the assay with CASKI, in the assay on Es-2, with HeLa, in the assay on Hek293T and with JEG-3 was “inactive” each time. Besides, the Potency result with OV90, in the assay with PA-1, with SKOV3 and in the assay with Tov-21-G was “inactive” in each case.
With `CC1=C(C(=O)OCc2ccccc2)C(c2ccc(-c3ccccc3)cc2)NC(=O)N1CCCCCC(=O)O` (stereo not drawn), the Potency result in the assay on CAOV3, with CASKI, with Es-2, with HeLa, in the assay with Hek293T and in the assay on JEG-3 was “inactive” throughout. The Potency entry in the assay on OV90, in the assay on PA-1, in the assay with SKOV3, in the assay on Tov-21-G and in the assay with Tov112D was “inactive” throughout.
`CC(C)CCC[C@@H](C)[C@H]1CC[C@H]2[C@@H]3CC(=O)[C@H]4C[C@@H](O)CC[C@]4(C)[C@H]3CC[C@]12C`: the Potency result with CAOV3, in the assay with CASKI, in the assay with Es-2, in the assay on HeLa, with Hek293T and with JEG-3 was “inactive” in each case. Moreover, the Potency entry with OV90, with PA-1, in the assay on SKOV3, in the assay with Tov-21-G and in the assay with Tov112D was “inactive” each time.
Consider `CC(C)c1c2cc(-c3ccnc(NC4CCC(NC5CCOCC5)CC4)n3)ccc2nn1C` (stereo not drawn), for which the Potency entry in the assay on CAOV3 and with JEG-3 was “inactive” in each case. The Potency in the assay with CASKI was 0.631 µM (active); in the assay on Es-2 it was 0.316 µM (active); in the assay on HeLa it was 0.708 µM (active); with PA-1 it was 0.355 µM (active); with Tov112D it was 0.398 µM (active); in assay [1] (HiBiT), 0.249 µM (active). For the same compound, in assay [1], the activity change, negative = inhibition is -6.54%.
Turning to `CN1c2ccccc2C(=O)N2CCC3c4ccccc4NC3C21` (stereo not drawn), the Potency entry in the assay on C33A and with OV90 was “inactive” each time. In addition, the Potency is 5.62 µM (active) in the assay on Hek293T; 3.98 µM (active) with JEG-3; 4.47 µM (active) in the assay on PA-1; 6.31 µM (active) in the assay on Tov-21-G; 1.78 µM (active) with Tov112D.
As to `COc1cc2nc(N3CCCC3)nc(NCCCCCN3CCCC3)c2cc1OC`, the Potency is 15.8 µM (active) in the assay on C33A; 25.1 µM (active) in the assay on HeLa; 15.8 µM (active) in the assay on Hek293T; 25.1 µM (active) in the assay on OV90; 6.31 µM (active) in the assay on PA-1; 12.6 µM (active) with SKOV3.
Turning to `C[C@@H]1CCC2C(C)(C)[C@H](O)CC[C@]2(C)[C@@]12Cc1c(O)cc3c(c1O2)CNC3=O` (stereo partly drawn), the Potency entry in the assay with CAOV3 was “inactive”.
With `CC[C@H](C)[C@H](NC(=O)[C@H]([C@@H](C)CC)N(C)C(C)=O)C(=O)N[C@H](C(=O)N[C@@H](CC(C)C)C(=O)[C@@]1(C)CO1)[C@@H](C)O`, the Potency with C33A, with HeLa and with Tov112D was 0.1 µM (active) in each case. Besides, the Potency entry in the assay on JEG-3 was “inactive”.
Regarding `CC1(CCOC2OC(CO)C(O)C(O)C2O)CCC23OC2(C1)C(O)CC1C(C)(C(=O)O)CCCC13C` (stereo not drawn), the Potency entry in the assay on CAOV3, with CASKI, in the assay on Es-2, in the assay with HeLa, in the assay with Hek293T and in the assay on JEG-3 was “inactive” in each case. Also, the Potency result with OV90, in the assay with SKOV3, in the assay with Tov-21-G and in the assay with Tov112D was “inactive” each time.
For `O=C(NCc1ccc(S(=O)(=O)c2cc(F)cc(F)c2)cc1)c1ccc2nccn2c1`, the Potency in the assay with CAOV3 is 0.316 µM (active).
On to `COc1ncc(Nc2ncc([C@@H](C)N3CCN(S(C)(=O)=O)CC3)cc2-c2nc(C)nc(N)n2)cc1F`, for which the Potency result in the assay with CAOV3, with Es-2, in the assay with HeLa, with OV90, in the assay on PA-1 and with Tov112D was “inactive” throughout. The Potency was 0.398 µM (active) in the assay with CASKI, 1.26 µM (active) in the assay on Hek293T and 0.398 µM (active) in the assay on SKOV3.
As to `Cc1onc(C(=O)N2CCN(C(c3ccc(Cl)cc3)c3ccc(Cl)cc3)CC2)c1[N+](=O)[O-]`, the Potency in the assay on CAOV3 was 2.24 µM (active); with Es-2, 1 µM (active); in the assay on PA-1, 8.91 µM (active); in the assay with SKOV3 it was 7.94 µM (active); with Tov-21-G, 1.12 µM (active); with Tov112D, 7.94 µM (active). Also, the Potency result in the assay with CASKI, with HeLa, in the assay on Hek293T and with OV90 was “inactive” each time.
Consider `O=C(c1cn(Cc2cncn2Cc2ccc(Br)cc2)cc1-c1cccc2ccccc12)N1CCOCC1`, for which the Potency entry with C33A, in the assay with Es-2 and in the assay on Tov112D was “inactive” each time. In addition, the Potency with SKOV3 is 17.8 µM (active).
Regarding `CC(C)c1cc(C(=O)N2CC[C@H](NC(=O)C3CC3)C2)n[nH]1`, the Potency result in the assay on CAOV3, with CASKI, in the assay with Es-2, in the assay with HeLa, in the assay on Hek293T and in the assay with JEG-3 was “inactive” each time. For the same compound, the Potency entry with OV90, with PA-1, in the assay on SKOV3, with Tov-21-G and with Tov112D was “inactive” throughout.
On to `COc1cc(C(=O)NC2CCN(C)CC2)c(F)cc1Nc1ncc2c(n1)N(C1CCCC1)CC(F)(F)C(=O)N2C`, for which the Potency was 0.282 µM (active) in the assay on C33A, 35.5 µM (active) in the assay with Es-2 and 0.158 µM (active) with PA-1. The activity change, negative = inhibition in [1] was -23.9%.
In the case of `CC1=C(C(=O)O[C@@H]2O[C@H](COC3OCC(O)C(O)C3O)[C@@H](O)[C@H](O)[C@H]2O)C(C)(C)CCC1` (stereo partly drawn), the Potency result with CAOV3, with CASKI, with Es-2, with HeLa, in the assay with Hek293T and with JEG-3 was “inactive” throughout. Moreover, the Potency entry with OV90, in the assay with PA-1, in the assay on SKOV3, in the assay on Tov-21-G and in the assay on Tov112D was “inactive” in each case.
